Active and inactive are the calls of the source. Rule for the calls: active = hit-call score of the fitted dose curve at least 0.9, where 1 is the maximum; inactive = score below 0.9.

E-selectin (Homo sapiens), sequence (P16581 whole entry, looked up): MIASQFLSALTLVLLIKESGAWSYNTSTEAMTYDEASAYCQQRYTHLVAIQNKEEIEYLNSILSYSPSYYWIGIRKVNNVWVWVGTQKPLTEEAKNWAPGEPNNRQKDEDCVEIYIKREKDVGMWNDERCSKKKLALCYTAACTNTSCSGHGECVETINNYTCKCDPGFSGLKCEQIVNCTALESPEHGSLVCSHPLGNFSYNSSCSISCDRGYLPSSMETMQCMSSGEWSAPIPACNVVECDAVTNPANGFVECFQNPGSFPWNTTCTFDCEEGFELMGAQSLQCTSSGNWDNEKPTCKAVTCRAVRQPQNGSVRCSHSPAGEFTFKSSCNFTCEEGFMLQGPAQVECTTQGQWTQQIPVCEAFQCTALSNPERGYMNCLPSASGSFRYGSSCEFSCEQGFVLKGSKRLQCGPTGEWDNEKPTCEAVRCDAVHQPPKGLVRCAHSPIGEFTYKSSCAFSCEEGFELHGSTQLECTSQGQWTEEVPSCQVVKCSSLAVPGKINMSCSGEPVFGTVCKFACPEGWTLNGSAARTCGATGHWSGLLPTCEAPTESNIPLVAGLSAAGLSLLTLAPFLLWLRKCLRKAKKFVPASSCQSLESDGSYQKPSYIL

Read-out in the test: E-selectin (Homo sapiens) (UniProt P16581)
Nature of the test: BSK_3C_Eselectin: BioMAP Diversity Plus: 3C Assay for Eselectin Biomarker Activity (AID 2283015). The following applies: primary human endothelial cells (HUVEC); actives raise or lower the signal. The procedure: BSK_3C is a cell-based, multiplexed-readout assay that uses umbilical vein endothelium, a human vascular primary cell, with measurements taken at 24 hours after chemical dosing in a 96-well plate.BSK_3C_Eselectin is an assay component measured in the BSK_3C assay. It measures E-selectin antibody related to regulation of gene expression using ELISA technology.Data from the assay component BSK_3C_Eselectin was analyzed into 1 assay endpoint. This assay endpoint, BSK_3C_Eselectin, was analyzed with bidirectional fitting relative to DMSO as the negative control and baseline of activity. Using a type of binding reporter, gain or loss-of-signal activity can be used to understand changes in the signaling as they relate to the gene SELE. Furthermore, this assay endpoint can be referred to as a primary readout, because this assay has produced multiple assay endpoints where this one serves a signaling function. To generalize the intended target to other relatable targets, this assay endpoint is annotated to the cell adhesion molecules intended target family, where the subfamily is selectins.
The levels of cell surface (or secreted, indicated by the prefix "s") biomarker endpoints were measured by ELISA. Overt cytotoxicity to cells in confluent adherent cultures (all systems other than the BT system) was assessed by measuring total protein levels using sulforhodamine B (SRB) staining in parallel cultures at the time of biomarker measurements, indicated as SRB endpoints. For proliferation assays for adherent cell types, individual cell types are cultured at sub-confluence and relative cell numbers quantified by SRB staining at time points optimized for each system (48 h: 3C and CASM3C systems; 72 h: BT and HDF3CGF systems; 96 h: SAg system). SRB was performed by staining cells with 0.1% SRB after fixation with 10% TCA and reading wells at 560 nm.Viability and proliferation of PBMC (T cells) was quantified by Alamar Blue reduction for the SAg and BT systems. For PBMC viability (referred to as PBMC Cytotoxicity within the assay endpoint names), cells were plated (75,000/well in a 96-well plate) and then chemical samples added for 1 h before addition of activators, SEB and TSST-1 (20 ng/mL final concentration each). Cells were incubated for 90 h. Then, Alamar Blue (20 uL/well) (Invitrogen, Cat DAL1100) was added for 6 h, and the plates were read with a fluorescence microplate reader at 546/580 nm (excitation/emission). For PBMC proliferation, cells were plated and activated as above but incubated for only 16 h prior to addition of Alamar Blue. Plates were read after 6 h.
In the case of `CCN(CC)C(=O)C(Cl)=C(C)OP(=O)(OC)OC`, the outcome was inactive.
As to `CCOP(=S)(OCC)OP(=S)(OCC)OCC`, the AC50 was 32.1 µM (active).
Turning to `OCCCCO`, the result was inactive.
Take `OC(Cc1ccccc1Cl)(Cn1[nH]cnc1=S)C1(Cl)CC1` (stereo not given): the AC50 is 20 µM (active).
With `COc1ccccc1N`, the outcome was inactive.
For the compound `O=C(CCl)NCO`, the result was inactive.
For the compound `[Cl][Sn]([c]1ccccc1)([c]1ccccc1)[c]1ccccc1`, the AC50 is 0.154 µM (active).
As to `CC(C)O.CC(C)O.OCCN(CCO)CCO.OCCN(CCO)CCO.[Ti]`, the outcome was inactive.
On to `Cc1cc(C)cc(C)c1`, for which the outcome was inactive.
As to `Cc1ccccc1OP(=O)(Oc1ccccc1C)Oc1ccccc1C`, the AC50 was 5.43 µM (active).
As to `Cc1cc(C(C)(C)c2ccc(O)c(C)c2)ccc1O`, the AC50 was 15.8 µM (active).
As for `c1ccc2sc(SNC3CCCCC3)nc2c1`, the result was inactive.
On to `CCOP(=O)(OCC)OC(=CCl)c1ccc(Cl)cc1Cl`, for which the AC50 was 29.2 µM (active).
On to `CCOP(=O)(OCC)SCCSCC`, for which the outcome was inactive.
Consider `CN(C)C(=S)S`, for which the outcome was inactive.
Take `O=C(Cc1ccccc1)OCCc1ccccc1`: the outcome was inactive.
On to `CC(C)N(C(=O)CCl)c1ccccc1`, for which the AC50 is 20 µM (active).
Turning to `O=C(O)COc1cc(Cl)c(Cl)cc1Cl`, the outcome was inactive.
In the case of `C=CC(Cl)CCl` (stereo not given), the result was inactive.
In the case of `Cc1c([N+](=O)[O-])c(C)c([N+](=O)[O-])c(C(C)(C)C)c1[N+](=O)[O-]`, the AC50 was 20 µM (active).
Regarding `N#Cc1cccnc1`, the outcome was inactive.
Take `Cc1ccccc1OP(=O)(Oc1ccccc1)Oc1ccccc1`: the AC50 is 20 µM (active).
For `Clc1cccc(Cl)c1Cl`, the result was inactive.
Turning to `CCOP(=S)(OCC)SCS(=O)(=O)C(C)(C)C`, the outcome was inactive.
Regarding `c1ccc(-c2cccc(-c3ccccc3)c2)cc1`, the concentration at half-maximal activity (AC50) was 11.4 µM (active).
For `O=[N+]([O-])c1ccc(Nc2ccccc2)cc1`, the result was inactive.
Regarding `Cc1cc(Cl)ccc1OC(C)C(=O)O` (stereo not given), the outcome was inactive.
On to `N#CCCC(Br)(C#N)CBr` (stereo not given), for which the AC50 is 10.6 µM (active).
As to `CC1(C)[C@H](C(=O)O[C@H](C#N)c2cccc(Oc3ccccc3)c2)[C@@H]1/C=C(\Cl)C(F)(F)F`, the outcome was inactive.
As for `CC(C)(COCC1CO1)COCC1CO1` (stereo not given), the result was inactive.
For `CC(C)=CC1C(C(=O)OCc2cccc(Oc3ccccc3)c2)C1(C)C` (stereo not given), the concentration at half-maximal activity (AC50) was 2.62 µM (active).
Consider `CCOC(=O)CCN(SN(C)C(=O)Oc1cccc2c1OC(C)(C)C2)C(C)C`, for which the AC50 is 20 µM (active).
As to `CCCCCCCCCCCCc1cccc(S(=O)(=O)O)c1`, the result was inactive.
`Oc1ccc(Cc2ccc(O)cc2)cc1`: the result was inactive.
As for `CCCCOC(=O)COC(=O)c1ccccc1C(=O)OCCCC`, the outcome was inactive.
Turning to `CC(C)(C)c1ccccc1O`, the outcome was inactive.
With `CCCCCCCCCCCCN(C)C`, the result was inactive.
Regarding `O=S(=O)(C(Cl)(Cl)Cl)C(Cl)(Cl)Cl`, the AC50 is 1.86 µM (active).
On to `CCOC(=O)CC(=O)CCl`, for which the AC50 is 20 µM (active).
For the compound `CCCCN(CCCC)C(=S)[S-].CCCCN(CCCC)C(=S)[S-].[Ni+2]`, the outcome was inactive.

The record behind these values is PubChem BioAssay (EPA / NIEHS).
